# Laboratory results taken from the supplement of paper PMC6555819.
# Key:
# Test in all cases: PBM binding z-score (relative to random genomic background probes); higher = stronger binding; sequences stand for … in GC…GCGATTGACAGCGTAGAATGAAGG
# [1] = test system: FXR:RXRa (NR concentration 270 nM, RXRa partner concentration 90 nM)
# In short: (§1)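 Regression normalization was applied to scanned fluorescence from custom Agilent 4×180K protein-binding microarrays. Before scanning, arrays were incubated 1 h with ligand-free nuclear receptor dimers, and binding was detected with antibodies against each partner (one per run). Binding z-scores use the random background probes as reference.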
# [2] = test system: LXRa:RXRa (NR concentration 270 nM, RXRa partner concentration 90 nM)
# In short: as §1
# [3] = test system: LXRa homodimer (NR concentration 270 nM)
# In short: as §1
# [4] = test system: LXRb:RXRa (NR concentration 270 nM, RXRa partner concentration 90 nM)
# In short: as §1
# [5] = test system: LXRb homodimer (NR concentration 270 nM)
# In short: as §1
# [6] = test system: PPARa:RXRa (NR concentration 270 nM, RXRa partner concentration 90 nM)
# In short: as §1
# [7] = test system: PPARg:RXRa (NR concentration 180 nM, RXRa partner concentration 90 nM)
# In short: as §1
# [8] = test system: PPARg:RXRa 270nM:90nM, anti-RXR (NR concentration 270 nM, RXRa partner concentration 90 nM)
# In short: as §1
# [9] = test system: PPARg:RXRa 30nM:10nM, anti-RXR (NR concentration 30 nM, RXRa partner concentration 10 nM)
# In short: as §1
# [10] = test system: PPARg:RXRa 90nM:30nM, anti-RXR (NR concentration 90 nM, RXRa partner concentration 30 nM)
# In short: as §1
# [11] = test system: PPARg:RXRa DBDmut IVT, anti-RXR (DBD mutation: RXRa K156A/R161A, NR concentration 270 nM, RXRa partner concentration 90 nM)
# In short: as §1
# [12] = test system: PPARg:RXRa IVT, anti-PPARg (NR concentration 270 nM, RXRa partner concentration 90 nM)
# In short: as §1
# [13] = test system: PPARg DBDmut:RXRa IVT, anti-PPARg (DBD mutation: PPARg1 K132A/R137A, NR concentration 270 nM, RXRa partner concentration 90 nM)
# In short: as §1
# [14] = test system: PPARg DBDmut IVT, anti-PPARg (DBD mutation: PPARg1 K132A/R137A, NR concentration 270 nM)
# In short: as §1
# [15] = test system: PPARg homodimer (NR concentration 180 nM)
# In short: as §1
# [16] = test system: PXR:RXRa (NR concentration 270 nM, RXRa partner concentration 90 nM)
# In short: as §1
# [17] = test system: PXR homodimer (NR concentration 270 nM)
# In short: as §1
# [18] = test system: RARa:RXR (NR concentration 270 nM, RXRa partner concentration 90 nM)
# In short: as §1
# [19] = test system: RARa homodimer (NR concentration 270 nM)
# In short: as §1
# [20] = test system: RARb:RXRa (NR concentration 270 nM, RXRa partner concentration 90 nM)
# In short: as §1
Sequence,PBM binding z-score [1],PBM binding z-score [2],PBM binding z-score [3],PBM binding z-score [4],PBM binding z-score [5],PBM binding z-score [6],PBM binding z-score [7],PBM binding z-score [8],PBM binding z-score [9],PBM binding z-score [10],PBM binding z-score [11],PBM binding z-score [12],PBM binding z-score [13],PBM binding z-score [14],PBM binding z-score [15],PBM binding z-score [16],PBM binding z-score [17],PBM binding z-score [18],PBM binding z-score [19],PBM binding z-score [20]
CCTAGCAGGCCAGGGTCGCTCAAGCATTTCGCTT,1.21,1.49,-0.612,1.26,-1.47,2.58,-0.528,0.271,-1.11,-0.71,-0.39,-0.535,-1.87,-2.27,-0.112,1.78,-0.439,1.84,-0.399,0.562
CCTTACGGGTCACACCAGGTTATAGCATCGGAGT,5.86,6.35,1.01,4.08,0.198,5.2,5.14,4.95,2.28,3.6,2.98,4.37,0.627,-0.128,2.63,5.3,0.565,5.06,1.44,4.06
ACCTCTAGGTAAAGTTCAGTGAAAGATCGATAGA,0.698,1.23,0.94,0.893,0.102,1.58,1.08,2.32,0.584,1.63,1.91,1.47,-0.268,0.284,0.684,1.61,1.03,0.806,0.172,2.41
AGTCAAAGTTCACTAGGAAACGTAAGATTCAGCT,5.38,5.47,2.41,2.89,0.822,4.1,5.8,6.01,2.93,5.11,0.0474,2.6,1.13,0.557,2.18,3.61,2.13,2.66,0.899,4.84
GTACCAAGGTGAATAAGTCGTTGATGAGTAGGCG,0.544,0.243,-0.143,-0.0627,-0.489,0.853,0.832,0.279,0.154,-0.268,1.47,1.77,-0.113,0.912,0.706,-0.129,0.166,0.233,0.8,1.27
TGAATGAGGTTAAAGATCAGGAAACGTGGCGTCG,3.12,2.5,-0.309,1.69,-0.0435,4.49,5.58,6.34,4.41,6.93,2.17,3.35,0.769,0.42,1.22,2.17,-0.325,3.49,-0.294,1.94
TAGCCTAGGTCATGCGGGCCCGTATAGTGTCGGC,3.96,3.12,0.169,1.59,0.214,3.37,1.74,2.29,0.0314,1.22,1.87,3.05,-0.348,0.0155,0.405,1.07,-0.531,2,-0.428,3.62
